KCNQ2 inh = KCNQ2 (rat) channel inhibition; O88943; CHO-K1 KCNQ2, FluxOR thallium flux, 20 min; stronger effect = lower value; B-score at 10 µM; hit rate 1.1% among 310,000;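 active means fluorescence ratio B-score at most minus 3 library SDs, with starting brightness B-score within 2 library SDs, cut at about -5.5 in these data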
KCNQ2 pot = KCNQ2 (rat) channel potentiation; O88943; CHO-K1 KCNQ2, FluxOR thallium flux fluorescence; stronger effect = higher value; B-score at 10 µM; hit rate 0.54% among 310,000; AID 2239;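 active means fluorescence ratio B-score at least 3 SD of library B-scores, with initial fluorescence B-score within 3 of them, cut at about 5.3 in these data; same plate scores as AID 2156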;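 further: B-score of peak minus minimum over baseline fluorescence ratio after K+ and Tl+ stimulus; positive B-score means potentiation of KCNQ2 with more thallium influx and brighter signal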
Active calls of the source: *; i = inactive; · = no result shown. Hits are enriched below; roughly 1.6% of the tested compounds scored in any of these assays.

SMILES	KCNQ2 inh	KCNQ2 pot
CN1CCN(S(=O)(=O)c2cccc(C(=O)Nc3cc(C(F)(F)F)ccc3N3CCCCC3)c2)CC1	-7.3*	-7.3
COc1cc(OC)cc(-c2cc3nc4c(c(N5CCN(c6ncccn6)CC5)n3n2)CCCC4)c1	-6.2*	-6.2
COc1ccc2c(CC(=O)OCC(=O)N3CCc4ccccc43)coc2c1	i	·
C/C(=C/CCC(C)C1CCC2(C)C3CCC4C(C)(C)C(=O)CCC4(C)C3=CCC12C)C(=O)O (configuration not stated)	i	1.6
COc1ccc(S(=O)(=O)N2CCC(C(=O)Nc3ccccc3N3CCCCC3)CC2)cc1OC	i	0.13
N#Cc1c(-c2ccccc2)c(C#N)c2nc3ccccc3n2c1N	i	1.1
O=C(NCc1ccco1)c1ccc(Cn2c(=O)c3ccccc3n(Cc3ccc(Cl)cc3)c2=O)cc1	-6.5*	-6.5
COc1cccc(CNc2ccc3[nH]c(=O)[nH]c3c2)c1OCc1ccc(F)cc1	i	4.1
Brc1ccccc1OCCNCc1ccccc1	i	·
O=C(Nc1nnc(C2CC2)s1)c1ccco1	i	·
CCCOc1ccc(CSC(=N)N)cc1C(=O)OC	i	2.1
C=CCN(c1ccccc1)S(=O)(=O)c1cccc(C(=O)OCC(=O)NCCOC)c1	i	1.3
O=C(c1ccc(S(=O)(=O)N2CCCCCC2)cc1)N1CCC(CN2C(=O)c3cccc4cccc(c34)C2=O)CC1	i	·
Cn1c(=O)c2c(SCC(=O)N3CCOCC3)nc(C3CCCCC3)nc2n(C)c1=O	i	3.8
OCCNCc1ccc(-c2ccccc2)cc1	i	1
O=C(C/C=N/OCc1c(Cl)cccc1Cl)c1ccc(Cl)cc1	-7.4*	-7.4
COC(=O)[C@@H]1CC[C@H](C)[C@@H](c2ccc(C)cc2)N1C(=O)c1ccc(/C=N/OC[C@@H](O)COCc2ccco2)cc1	i	·
Cc1ccc(S(=O)(=O)NCc2ccccc2C)cc1	i	·
O=C(CN1CCN(CC(=O)Nc2ccc(OCc3ccccc3)cc2)CC1)Nc1ccc(F)cc1	i	·
COc1ccccc1CNC(=O)C1(c2ccc(Cl)cc2)CC1	-5.7*	-5.7
COc1ccccc1N1CCN(/N=C\c2sccc2C)CC1	-6.2*	-6.2
O=C(CN(C1CCCCC1)C1CCCCC1)N1CCc2ccccc2C1	-8*	-8
Cc1ccc(/C=C2\SC(N3CCCCC3)=NC2=O)cc1	i	0.15
CNC(=O)c1sccc1SCc1ccc(Cl)cc1Cl	i	·
O=C(c1ccc(Cl)c(Cl)c1)N1CCC(=O)N(C(COCc2ccc(Cl)cc2)Cc2ccccc2)CC1 (configuration not stated)	-5.9*	-5.9
SMILES	KCNQ2 inh	KCNQ2 pot
COC(=O)CSc1ncnc2scc(-c3ccccc3)c12	i	·
COc1ccccc1NC(=O)CSc1nnc(CNC(=O)COc2ccc(Cl)cc2)o1	i	0.9
COc1ccccc1N1CCN(/N=C\c2ccccc2)CC1	i	·
COc1ccc(-n2nnc3c(SCc4ccccc4)ncnc32)cc1	i	·
Cc1ccc(Nc2nc(CSc3nnc(-c4cccnc4)n3-c3ccccc3F)cs2)cc1	i	0.45
COc1ccc(N(C)S(=O)(=O)c2cccc(C(=O)NC3CCCC(C)C3C)c2)cc1 (configuration not stated)	-7.3*	-7.3
O=C(NC(=S)N1CCc2ccccc21)c1ccccc1	i	14*
CCCCSc1nc(NCc2ccco2)c2c3c(sc2n1)COC(C)(C)C3	i	·
Cc1ccc(Cc2nc3ccccc3[nH]2)cc1	i	·
CCCC(=O)Nc1ccc2nc(C)n(Cc3ccccc3Cl)c(=O)c2c1	i	·
Cc1ccc(-c2cc(C(F)F)n3ncc(C(=O)N4CCN(c5cccc(C)c5C)CC4)c3n2)cc1	-6.4*	-6.4
CCCCn1c(SCc2nc3ccccc3s2)nc2ccccc2c1=O	-7.8*	-7.8
O=C(Nc1ccc(Br)cc1)c1ccc(-n2cnnn2)cc1	i	0.26
CCCCC(=O)Nc1ccc(NC(=O)C(C)C)cn1	i	1.9
CC(C)(C)N(Cc1ccccc1)C(=O)c1cc2ccccc2o1	-5.9*	-5.9
CCc1ccc(CN2CCC(Oc3ccc(C(=O)NCc4ccccn4)cc3)CC2)o1	i	·

Source: PubChem
